These results are taken from PubChem BioAssay (NCI).

The panel holds about 79,000 compounds, 15% with a hit somewhere; the sample as a whole holds those more often. The source made the active and inactive calls. Rule as the data show it: active = growth inhibition above about 70%; inactive = the rest.

The nature of one assay: NCI Yeast Anticancer Drug Screen. Data for the rad52 strain (AID 147).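 Also: 0% = growth of vehicle-treated control cultures.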 As to conditions: S. cerevisiae rad52 mutant growth inhibition; at 100.0 µM; hits give high values. The essentials: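 Inhibition of yeast growth, referenced to vehicle controls, was the measured output for a strain with defective DNA damage repair.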
Regarding `COC(=O)c1ccccc1N=NNc1cccc(SC)c1`, the growth inhibition was 88% (active).

As for `CC1=NN(C(=O)c2ccccc2O)C(=O)/C1=C/c1ccco1`, the growth inhibition is 96% (active).

`COc1ccccc1NC(=O)c1ccc(Cl)cc1`: the growth inhibition is 1% (inactive).

Regarding `CC(C)=CCC/C(C)=C/CN1C(=O)C=CC1=O`, the growth inhibition is 99% (active).

As to `O=C1CSC(c2ccccc2)N1c1ccc(-c2ccc(-n3c(-c4ccccc4)nc4ccccc4c3=O)cc2)cc1` (stereo unspecified), the growth inhibition is 38% (inactive).

Turning to `N#CC1OB(O)c2ccccc21` (stereo unspecified), the growth inhibition was 3% (inactive).

As to `O=C(NCCNCCNC(=O)c1cc(-c2ccccc2)nc2ccccc12)c1cc(-c2ccccc2)nc2ccccc12`, the growth inhibition is 41% (inactive).

As for `Brc1ccc(B2Nc3ccccc3N2)cc1`, the growth inhibition is 46% (inactive).

With `CCOP(=O)(OCC)/C(C#N)=C/c1cccc(Oc2ccccc2)c1`, the growth inhibition is 96% (active).

Another assay is described as follows: NCI Yeast Anticancer Drug Screen. Data for the wt1 strain (AID 149).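 Also: 0% = growth of vehicle-treated wt1 cultures.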 The note with it: S. cerevisiae wt1 strain (SPY 50644) growth inhibition; at 1.2 µM; hits give high values. The essentials:
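Compounds are added to wt1 yeast cultures. Growth is then measured. Inhibition is expressed relative to vehicle-treated controls.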
Turning to `CN(C)CC(CN(C)C)C(=O)/C=C/c1ccc(Cl)cc1Cl`, the growth inhibition is -1% (inactive).

Consider `c1ccc2c(c1)ccn2CCc1c[nH]c2ccccc12`, for which the growth inhibition is -16% (inactive).

With `Cc1ccccc1NC(=O)c1c(C)oc2c1C(=O)c1ccccc1C2=O`, the growth inhibition is -28% (inactive).

For the molecule `CC(C)OC(=O)NNc1c(Cl)cc(Cl)cc1Cl`, the growth inhibition is -2% (inactive).

For the molecule `COc1ccc2nc3cccc([N+](=O)[O-])c3c(NCCNCCO)c2c1`, the growth inhibition is -3% (inactive).

For the molecule `COc1ccc2c(c1)CCCC(Br)C2=O` (stereo unspecified), the growth inhibition is 14% (inactive).

Consider `CCC(OC(C)=O)C1CC(C(C)C)CCC1C` (stereo unspecified), for which the growth inhibition was -1% (inactive).

As to `O=S(=O)(c1cccc(C(F)(F)F)c1)N1c2ccccc2-n2cccc2C1c1cccnc1` (stereo unspecified), the growth inhibition is -22% (inactive).

Turning to `c1ccc(-c2cc(C3CO3)c3ccccc3n2)cc1` (stereo unspecified), the growth inhibition is -1% (inactive).

Regarding `COc1ccc(/C=C2\SC(=S)N(/C=C3\C(=O)N(c4ccccc4)N=C3C)C2=O)cc1OC`, the growth inhibition was 3% (inactive).

For the molecule `CC1=CC(=C(c2ccc(N)c(C)c2)c2ccc(N)c(C)c2)C=CC1=N`, the growth inhibition is 8% (inactive).

`CC1C(c2ccccc2)SC(=N)N1C` (stereo unspecified): the growth inhibition was -1% (inactive).

For the molecule `CC(/C=C/c1ccc([N+](=O)[O-])o1)=N/N1CC(CN2CCOCC2)OC1=O` (stereo unspecified), the growth inhibition was 2% (inactive).

For the molecule `C=CC(C)(C)N1C(=O)C(C(C)=O)=C(O)C1Cc1c[nH]c2ccccc12` (stereo unspecified), the growth inhibition was 1% (inactive).

For `O=C1c2cccc3cccc(c23)C(=O)N1CCNCCN1C(=O)c2cccc3cccc(c23)C1=O`, the growth inhibition was 0% (inactive).

With `Cc1ccc([N+](=O)[O-])c2c(NCCC[N+](C)(C)[O-])c3ccccc3nc12`, the growth inhibition was -5% (inactive).

For the molecule `COC(=O)C(Cc1c[nH]c2ccccc12)N1CN(C)c2ccccc2C1=O` (stereo unspecified), the growth inhibition was 7% (inactive).

For `O=C(/N=N/C(=O)Oc1ccccc1)Oc1ccccc1`, the growth inhibition was -57% (inactive).

For the molecule `COc1cc([C@@H]2c3cc4c(cc3[C@@H](NC(=O)NO)[C@H]3COC(=O)[C@H]23)OCO4)cc(OC)c1O`, the growth inhibition was -3% (inactive).

Turning to `CC1(C)CC(=O)C(/C=N/c2nc(-c3ccc(Br)cc3)cs2)=C(O)C1`, the growth inhibition is 1% (inactive).

Turning to `CCOC(=O)/C(=C/c1cccc(Cl)c1)N(CC)CC`, the growth inhibition was 8% (inactive).

As for `CC(C)OC(=O)NNc1cccc(Cl)c1`, the growth inhibition is 1% (inactive).

For `CCC(=O)C1=C(O)c2cc(OC)ccc2CC1C(=O)OC` (stereo unspecified), the growth inhibition is 0% (inactive).

For `O=S(=O)(NC1CCCC(c2ccccc2)C1)c1ccccc1` (stereo unspecified), the growth inhibition is -1% (inactive).

As for `COc1ccc2nc3cccc([N+](=O)[O-])c3c(NCCCCCC(=O)O)c2c1`, the growth inhibition is 2% (inactive).

Consider `CCO/C=C1\SC(=S)N(c2ccc(OCC)cc2)C1=O`, for which the growth inhibition was -36% (inactive).

Turning to `COc1cc(OC)c(CSCC(NC(=O)OCC2c3ccccc3-c3ccccc32)C(=O)O)c(OC)c1` (stereo unspecified), the growth inhibition was 1% (inactive).

Take `COC(=O)c1ccccc1N=NNc1cccc(SC)c1`: the growth inhibition is -14% (inactive).

Turning to `CC1=NN(C(=O)c2ccccc2O)C(=O)/C1=C/c1ccco1`, the growth inhibition was 21% (inactive).

`COc1ccccc1NC(=O)c1ccc(Cl)cc1`: the growth inhibition is -1% (inactive).

In the case of `CC(C)=CCC/C(C)=C/CN1C(=O)C=CC1=O`, the growth inhibition was 2% (inactive).

Consider `O=C1CSC(c2ccccc2)N1c1ccc(-c2ccc(-n3c(-c4ccccc4)nc4ccccc4c3=O)cc2)cc1` (stereo unspecified), for which the growth inhibition is -2% (inactive).

Regarding `N#CC1OB(O)c2ccccc21` (stereo unspecified), the growth inhibition is -5% (inactive).

Consider `O=C(NCCNCCNC(=O)c1cc(-c2ccccc2)nc2ccccc12)c1cc(-c2ccccc2)nc2ccccc12`, for which the growth inhibition was -2% (inactive).

Regarding `Brc1ccc(B2Nc3ccccc3N2)cc1`, the growth inhibition was -2% (inactive).

For `CCOP(=O)(OCC)/C(C#N)=C/c1cccc(Oc2ccccc2)c1`, the growth inhibition was -13% (inactive).

The same assay, now with this note: S. cerevisiae wt1 strain (SPY 50644) growth inhibition; at 3.7 µM; hits give high values.
For `CN(C)CC(CN(C)C)C(=O)/C=C/c1ccc(Cl)cc1Cl`, the growth inhibition was -2% (inactive).

Consider `c1ccc2c(c1)ccn2CCc1c[nH]c2ccccc12`, for which the growth inhibition is -31% (inactive).

For `Cc1ccccc1NC(=O)c1c(C)oc2c1C(=O)c1ccccc1C2=O`, the growth inhibition is -23% (inactive).

On to `CC(C)OC(=O)NNc1c(Cl)cc(Cl)cc1Cl`, for which the growth inhibition was -3% (inactive).

As for `COc1ccc2nc3cccc([N+](=O)[O-])c3c(NCCNCCO)c2c1`, the growth inhibition was 3% (inactive).

Take `COc1ccc2c(c1)CCCC(Br)C2=O` (stereo unspecified): the growth inhibition was 0% (inactive).

Turning to `CCC(OC(C)=O)C1CC(C(C)C)CCC1C` (stereo unspecified), the growth inhibition is -1% (inactive).

As to `O=S(=O)(c1cccc(C(F)(F)F)c1)N1c2ccccc2-n2cccc2C1c1cccnc1` (stereo unspecified), the growth inhibition was -8% (inactive).

Take `c1ccc(-c2cc(C3CO3)c3ccccc3n2)cc1` (stereo unspecified): the growth inhibition was -3% (inactive).

Regarding `COc1ccc(/C=C2\SC(=S)N(/C=C3\C(=O)N(c4ccccc4)N=C3C)C2=O)cc1OC`, the growth inhibition was 5% (inactive).

Take `CC1=CC(=C(c2ccc(N)c(C)c2)c2ccc(N)c(C)c2)C=CC1=N`: the growth inhibition was 9% (inactive).

`CC1C(c2ccccc2)SC(=N)N1C` (stereo unspecified): the growth inhibition is -1% (inactive).

For `CC(/C=C/c1ccc([N+](=O)[O-])o1)=N/N1CC(CN2CCOCC2)OC1=O` (stereo unspecified), the growth inhibition is 11% (inactive).

Regarding `C=CC(C)(C)N1C(=O)C(C(C)=O)=C(O)C1Cc1c[nH]c2ccccc12` (stereo unspecified), the growth inhibition was 5% (inactive).

Regarding `O=C1c2cccc3cccc(c23)C(=O)N1CCNCCN1C(=O)c2cccc3cccc(c23)C1=O`, the growth inhibition is 0% (inactive).

As to `Cc1ccc([N+](=O)[O-])c2c(NCCC[N+](C)(C)[O-])c3ccccc3nc12`, the growth inhibition is 0% (inactive).

As for `COC(=O)C(Cc1c[nH]c2ccccc12)N1CN(C)c2ccccc2C1=O` (stereo unspecified), the growth inhibition was -3% (inactive).

Consider `O=C(/N=N/C(=O)Oc1ccccc1)Oc1ccccc1`, for which the growth inhibition was -51% (inactive).

`COc1cc([C@@H]2c3cc4c(cc3[C@@H](NC(=O)NO)[C@H]3COC(=O)[C@H]23)OCO4)cc(OC)c1O`: the growth inhibition was -2% (inactive).

As to `CC1(C)CC(=O)C(/C=N/c2nc(-c3ccc(Br)cc3)cs2)=C(O)C1`, the growth inhibition was 4% (inactive).

Regarding `CCOC(=O)/C(=C/c1cccc(Cl)c1)N(CC)CC`, the growth inhibition is 13% (inactive).

`CC(C)OC(=O)NNc1cccc(Cl)c1`: the growth inhibition is 8% (inactive).

As for `CCC(=O)C1=C(O)c2cc(OC)ccc2CC1C(=O)OC` (stereo unspecified), the growth inhibition is 5% (inactive).

Regarding `O=S(=O)(NC1CCCC(c2ccccc2)C1)c1ccccc1` (stereo unspecified), the growth inhibition was -4% (inactive).

In the case of `COc1ccc2nc3cccc([N+](=O)[O-])c3c(NCCCCCC(=O)O)c2c1`, the growth inhibition was 29% (inactive).

As for `CCO/C=C1\SC(=S)N(c2ccc(OCC)cc2)C1=O`, the growth inhibition was -51% (inactive).

For `COc1cc(OC)c(CSCC(NC(=O)OCC2c3ccccc3-c3ccccc32)C(=O)O)c(OC)c1` (stereo unspecified), the growth inhibition is 9% (inactive).

Consider `COC(=O)c1ccccc1N=NNc1cccc(SC)c1`, for which the growth inhibition was -31% (inactive).

On to `CC1=NN(C(=O)c2ccccc2O)C(=O)/C1=C/c1ccco1`, for which the growth inhibition was 30% (inactive).

As for `COc1ccccc1NC(=O)c1ccc(Cl)cc1`, the growth inhibition was 1% (inactive).

As for `CC(C)=CCC/C(C)=C/CN1C(=O)C=CC1=O`, the growth inhibition was 29% (inactive).

`O=C1CSC(c2ccccc2)N1c1ccc(-c2ccc(-n3c(-c4ccccc4)nc4ccccc4c3=O)cc2)cc1` (stereo unspecified): the growth inhibition is 0% (inactive).

`N#CC1OB(O)c2ccccc21` (stereo unspecified): the growth inhibition was -4% (inactive).

Turning to `O=C(NCCNCCNC(=O)c1cc(-c2ccccc2)nc2ccccc12)c1cc(-c2ccccc2)nc2ccccc12`, the growth inhibition was -2% (inactive).

In the case of `Brc1ccc(B2Nc3ccccc3N2)cc1`, the growth inhibition is -1% (inactive).

As to `CCOP(=O)(OCC)/C(C#N)=C/c1cccc(Oc2ccccc2)c1`, the growth inhibition is -26% (inactive).
